High-throughput results: PubChem, National Center for Advancing Translational Sciences (NCATS)
The entries come from a sample that favours hits as a whole.
LmPK inhibitor – inhibitors of Leishmania mexicana pyruvate kinase. Q27686. purified LmPK, Kinase-Glo ATP luminescence, 1 h. Potency, µM (doses to about 57.5 µM), for inactives: at the top dose activity change, negative = inhibition, usual class: inhibitors. hit rate 0.37% among 290,000. AID 1721; also: potency is read from the fitted curve at half-maximal effect; % is scaled to controls: 0 for no effect and ±100 for the full control effect
Target sequence (Q27686 whole entry, looked up): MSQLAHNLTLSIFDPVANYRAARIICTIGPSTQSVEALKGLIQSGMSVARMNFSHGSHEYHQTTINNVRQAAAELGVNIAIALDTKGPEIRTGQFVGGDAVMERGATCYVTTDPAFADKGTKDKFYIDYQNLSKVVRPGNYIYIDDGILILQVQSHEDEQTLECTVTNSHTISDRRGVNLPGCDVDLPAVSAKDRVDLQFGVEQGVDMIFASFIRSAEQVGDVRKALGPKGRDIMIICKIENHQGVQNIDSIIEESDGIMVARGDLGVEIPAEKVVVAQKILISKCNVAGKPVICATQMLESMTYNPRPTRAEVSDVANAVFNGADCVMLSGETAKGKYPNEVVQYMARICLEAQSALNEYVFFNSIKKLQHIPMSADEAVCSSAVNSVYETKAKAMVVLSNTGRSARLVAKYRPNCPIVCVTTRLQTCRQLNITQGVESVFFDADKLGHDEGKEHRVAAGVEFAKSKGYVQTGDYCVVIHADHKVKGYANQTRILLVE
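Pyruvate kinase activity monitored as ATP production (luciferase luminescence). Conditions: 0.1 nM enzyme, 0.5 mM PEP, 0.1 mM ADP, 1 h, RT; normalized against uninhibited and no-enzyme wells.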
FBPA Giardia inh – Giardia lamblia aldolase inhibition. Potency, µM (doses to about 59.6 µM), for the others: at the highest dose activity, negative = inhibition, most hits filed as inhibitors. A8B2U2. purified Giardia FBPA. hit rate 0.71% among 290,000. AID 2451; also: potency is read from the fitted curve at half-maximal effect; % is scaled to controls: 0 for no effect and ±100 for the full control effect; nearly all actives have a fitted effect of over 55% in size
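40 nM FBPA preincubated 10 min at RT with compound (up to 57.5 uM final), then substrate plus GAPDH/TPI/NAD/arsenate coupling and diaphorase/resazurin added. Fluorescence read after 20 min at RT, 525/598 nm.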
CHX counter – affects cycloheximide protein synthesis inhibition readout, counter-screen. max response, %. AID 2314. hit rate 12% among 300,000. cell reporter, cycloheximide protein synthesis inhibition counterscreen; in the data active = max response mostly above about 13%, no sharp cut-off; inactive = mostly below about 14%; also: read at 38.3 µM for the half of the compounds with a filed dose; 0% is about no effect
TbPYK inhibitor – T. brucei pyruvate kinase inhibition | hit rate 0.12% among 410,000 | TbPYK enzyme, Kinase-Glo Plus ATP luminescence, 45 min | AID 624173 | Potency, µM (series often up to 76.8 µM), for the others: at the top dose activity, negative = inhibition, actives largely listed as inhibitors; also: potency is read from the fitted curve at half-maximal effect; % is scaled to controls: 0 for no effect and ±100 for the full control effect; nearly all actives have a fitted effect of over 50% in size
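Luminescent Kinase-Glo Plus end-point after 45 min room-temperature reaction of T. brucei pyruvate kinase started with 130 uM ADP (final). Buffer TEA 50 mM pH 7.2 with KCl, MgCl2, BSA, Tween-20; titration-based qHTS with fitted concentration-effect curves.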
Shiga toxin inh – Shiga toxin inhibition; hit rate 9.2% among 290,000; AID 2315; inhibition, % at 38.7 µM; Vero cells, Shiga toxin protein synthesis inhibition reporter; in the data active = inhibition mostly above about 28%, no sharp cut-off; inactive = mostly below about 43%; also: 0% is about no effect
RE007 growth inh – less growth of the S. pombe RE007 Vpr strain; S. pombe RE007 Vpr strain, BacTiter-Glo ATP luminescence, 24 h; Potency, µM (highest dose often 92.2 µM), for inactives: at the highest dose activity change, negative = less growth, actives largely listed as inhibitors; hit rate 0.21% among 360,000; AID 651644; active = well fitted falling curve with a large enough effect; also: potency is read from the fitted curve at half-maximal effect; % is scaled to controls: 0 for no effect and ±100 for the full control effect; nearly all actives have a fitted effect of over 50% in size
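Fission yeast RE007 carrying one integrated HIV-1 vpr copy, seeded at OD 0.01 in PMG+AL medium with 23 nL pinned compound. Grown 24 h at 30 degrees; viability read by BacTiter-Glo luminescence after 5 min.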
Starred values were filed as active, the others as inactive; [ ] = remark or other dose. Unless noted, calls follow the shape of the dose curve; as a rule, active = well fitted curve in the direction sought with a large enough effect; inconclusive = small, poorly fitted or top-dose-only effect, or another doubt; inactive = no such curve, though single readings can be large; an effect the other way counts as inactive or inconclusive.

What do the screens show for `Cc1cc(Cl)ccc1OCC(=O)NNC(=O)c1ccco1`?
LmPK inhibitor: -7.9%; CHX counter: 35.0*; TbPYK inhibitor: 4.3%; Shiga toxin inh: 35.2*; RE007 growth inh: 13.9%

Results for CCOC(=O)c1sc(-c2ccccc2)cc1N ?
LmPK inhibitor: 0.1%; FBPA Giardia inh: -10.7%; CHX counter: 58.8*; TbPYK inhibitor: 9.5%; Shiga toxin inh: 115.7*; RE007 growth inh: -22.4%

Results for CC1CCN(c2cc3c(cc2F)c(=O)c(S(=O)(=O)c2cccc(Cl)c2)cn3Cc2ccccc2)CC1 ?
TbPYK inhibitor: -9.3%

How did COc1ccccc1C(=O)Nc1cc(C)on1 do in these assays?
LmPK inhibitor: -4.1%; FBPA Giardia inh: -13.5%; CHX counter: 44.8*; TbPYK inhibitor: 8.1%; RE007 growth inh: -27.5%

Results for COc1ccc(CNc2nc(NCc3ccc(OC)cc3)n(C(=O)c3ccncc3)n2)cc1 ?
LmPK inhibitor: 3.4%; FBPA Giardia inh: 7.2%; CHX counter: -2.5; TbPYK inhibitor: 1.5%; Shiga toxin inh: 2.2; RE007 growth inh: -7.2%

How did Cc1cccc(CNC(=O)C2CCN(c3nnc(-n4c(C)ccc4C)s3)CC2)c1 do in these assays?
TbPYK inhibitor: -6.8%

What do the screens show for `COc1cccc(Nc2c3c(nc4nncn24)CCC3)c1`?
TbPYK inhibitor: 0.7%

What do the screens show for `O=C(N/N=C/c1ccc2c(c1)OCO2)c1cccc2ccccc12`?
LmPK inhibitor: 0.4%; FBPA Giardia inh: 11.5%; CHX counter: -0.6; TbPYK inhibitor: 1.9%; Shiga toxin inh: 18.6; RE007 growth inh: -9.1%

What do the screens show for `CC(C)c1onc(C(=O)NCc2ccccc2)c1[N+](=O)[O-]`?
LmPK inhibitor: 0.6%; FBPA Giardia inh: 0.3%; CHX counter: 22.7*; TbPYK inhibitor: -0.3%; Shiga toxin inh: 40.9*; RE007 growth inh: 24.5%

How did O=C(Nc1nc(-c2nc3ccccc3s2)cs1)C1COc2ccccc2O1 (configuration not stated) do in these assays?
LmPK inhibitor: 1.9%; FBPA Giardia inh: 8.7%; CHX counter: 23.4*; TbPYK inhibitor: -3.7%; Shiga toxin inh: 68.4*; RE007 growth inh: 165.0%

How did CCCCC(=O)Nc1nnc(-c2ccc(OC)cc2)s1 do in these assays?
LmPK inhibitor: 6.6%; FBPA Giardia inh: 2.0%; CHX counter: 22.7; TbPYK inhibitor: 1.2%; Shiga toxin inh: 35.0*; RE007 growth inh: -10.6%

What do the screens show for `O=C(N/N=C/c1cccc([N+](=O)[O-])c1O)c1cccs1`?
LmPK inhibitor: -16.3%; FBPA Giardia inh: inconclusive; CHX counter: 37.8*; TbPYK inhibitor: 6.5%; Shiga toxin inh: active; RE007 growth inh: -9.1%

How did COc1ccc(CCNC(=O)C2CCC(CNS(=O)(=O)c3ccc(C)cc3)CC2)cc1OC (configuration not stated) do in these assays?
TbPYK inhibitor: -0.1%[15.4 µM]

How did COc1ccc(/C=C/C(=O)C2C(=O)C=C(C)OC2=O)cc1O (configuration not stated) do in these assays?
LmPK inhibitor: 15.8µM*; FBPA Giardia inh: inconclusive; CHX counter: 17.4*; TbPYK inhibitor: -7.8%; Shiga toxin inh: 13.2; RE007 growth inh: -22.3%

How did CCC(C)(C)C1CCc2[nH]nc(C(=O)NN)c2C1 (configuration not stated) do in these assays?
LmPK inhibitor: 0.1%; FBPA Giardia inh: 12.7%; CHX counter: 38.0*; TbPYK inhibitor: -20.1%; Shiga toxin inh: 52.6*; RE007 growth inh: 24.0%

Results for CCOC(=O)c1c(N)n[nH]c1-c1ccc(OC)cc1 ?
LmPK inhibitor: -2.7%; FBPA Giardia inh: -1.1%; CHX counter: 2.3; TbPYK inhibitor: 3.5%; Shiga toxin inh: -11.9; RE007 growth inh: -2.0%

What do the screens show for `O=C1C2C(C(=O)N1/N=C/c1cc([N+](=O)[O-])ccc1O)C1C=CC2C12CC2` (configuration not stated)?
LmPK inhibitor: 1.1%; FBPA Giardia inh: -4.4%; CHX counter: 4.8; TbPYK inhibitor: 0.3%; Shiga toxin inh: -8.4; RE007 growth inh: inconclusive
